Test results taken from ChEMBL document CHEMBL3988442, “University of Dundee, Small-Polar-MMV Screening Library” (2021).
The whole screen tested about 48,000 compounds, of which about 13,000 (27%) showed an effect of 50% or more. The list shows a part of the results.

Tested on: Wolbachia pipientis
Assay: Anti-Wolbachia Cell-Based Screen
Type: functional
Design: scale not given: in the data most compounds retested in dose-response had high values
Settings: 5 µM

| Compound | Percent Effect [%] |
| --- | --- |
| COc1ncc(C2CC(=O)NCc3nc4ccccn4c32)cn1 (centres undefined) | 2.979 |
| Cc1cc(C)n(C2CCN(S(=O)(=O)N3CCC(C)CC3)CC2)n1 | 84.26 |
| O=C(c1ncn2c1CNS(=O)(=O)c1ccccc1-2)N1CCOCC1 | -11.97 |
| c1ccc(-c2nnc3n2CCN(c2nc(C4CC4)ns2)C3)cc1 | -0.2636 |
| Cc1c(Br)cccc1CSc1nnc(CO)n1C | 11.11 |
| CCOc1ncnc2c1CCN(c1cc(C(F)(F)F)ncn1)CC2 | 1.194 |
| COc1ccccc1CC(=O)NCc1c(C)nc2cc(=O)[nH]n2c1C | -0.07038 |
| C[S+]([O-])c1nncn1CC(=O)c1cccc(Br)c1 (centres undefined) | -3.709 |
| CN(C)C(=O)[C@H]1C[C@@H]2CN(CCc3ccccc3)C[C@H]1O2.O=C(O)C(F)(F)F | 12.58 |
| Cc1ccc(CC(NC(=O)CN(C)C2CC2)c2ccccn2)cc1 (centres undefined) | -26.42 |
| CC(C)n1cnc2c(-c3cccnc3)nc(C3CCNCC3)cc21.Cl.Cl | -47.69 |
| COCc1cnc2n1CCN(C(=O)C1=CCCCC1)C2C (centres undefined) | 2.775 |
| Cc1noc(C(C)N2CCN(CC(=O)N3CCCC3)CC2)n1 (centres undefined) | 104.8 |
| CSc1ccc(C(=O)N(c2ccc(F)cn2)C2CCOCC2)o1 | 4.022 |
| Cc1ccsc1CN1C[C@@H]2COC[C@]2(COCC(=O)N(C)C)C1.O=C(O)C(F)(F)F | 107.4 |
| CCOC[C@]12COC[C@H]1CN(Cc1ccc(F)c(F)c1)C2.O=C(O)C(F)(F)F | 108.4 |
| COc1ccc(CC(=O)N2CC(=O)NCC(C)(C)C2)cc1 | 81.26 |
| Cc1ccc(CNC(CN2CCN(C)CC2)c2ccccc2)cc1 (centres undefined) | 3.62 |
| CCc1cnc(N2C[C@@H](NC(=O)c3cscn3)[C@H]3COC[C@H]32)nc1.O=C(O)C(F)(F)F | -6.299 |
| COc1ccccc1CNc1ncc(-c2cc(C)no2)c(C(C)C)n1 | 92 |
| COc1ccccc1-n1cc(C(=O)NCCCn2ccnn2)cn1 | 105.8 |
| Cc1cc2[nH]c(CN3CCOC(Cc4ccccc4)C3)cc(=O)n2n1 (centres undefined) | -6.493 |
| Cn1c(C(N)=O)cc2c1CN(C(=O)C1CC(=O)N(C(C)(C)C)C1)CC2 (centres undefined) | -2.281 |
| COCCNC(=O)[C@]12COC[C@H]1CN(C1CCOCC1)C2 | -42.69 |
| Cc1ccc(NC2CCN(C(=O)C(C)n3cncn3)CC2)nn1 (centres undefined) | 101.5 |
| NC(=O)c1cc(C2CCCN(C(=O)CCc3ccsc3)C2)n[nH]1 (centres undefined) | -0.264 |

| Compound | Percent Effect [%] |
| --- | --- |
| O=C(NC[C@H]1Cn2c(-c3ccccc3)cnc2CO1)C1CC1 | -24.2 |
| Nc1nc(N)c2c(n1)OC1(CCN(C(=O)CC3CCCCN3)CC1)C2 (centres undefined) | 102.3 |
| CC(=O)Nc1nc(C(=O)NC(C)c2ccc(F)cc2)cs1 (centres undefined) | 33.73 |
| Cc1cccc(-n2cc(CNc3ncnc4c3CCNCC4)cn2)c1 | 94.66 |
| CS(=O)(=O)NCC1CCCN(C(=O)Nc2cccc3ccccc23)C1 (centres undefined) | 98.14 |
| Cc1cccc(C(C(=O)N(C)CCc2cn[nH]c2)N(C)C)c1 (centres undefined) | -40.91 |
| CCOCCN1CCN(Cc2nnc(C3CC3)o2)CC1CC (centres undefined) | 2.687 |
| O=C(c1ccccn1)N1C[C@@H]2CC[C@H](C1)N(C(=O)CCC(F)(F)F)C2 | -20.57 |
| Cc1cc(Cl)c(C)c(S(=O)(=O)N2CCN(Cc3ccncc3)CC2)c1Cl | 94.36 |
| CCNC(=O)NC1CN(Cc2ccccc2N(C)C)C[C@@H]1OC (some centres undefined) | 0.7877 |
| CCOCCCC(=O)N1CCN(c2cccc(OC)c2)C(C)C1 (centres undefined) | 5.389 |
| CCc1n[nH]c(C2CN(CCCOc3cccc(C)c3)CCO2)n1 (centres undefined) | 13.14 |
| COc1ccc(CC(=O)N(C)c2cccnc2N(C)C)c(Cl)c1 | 3.868 |
| Cc1cnn(C(C)C2CC2)c1NC(=O)c1ncccc1O (centres undefined) | 16.76 |
| COc1ccc(C(=O)N2C[C@@H](O)[C@H](NCc3cnc(C)cn3)C2)cc1 | 111.7 |
| CC(C)(C)CC(=O)NC(C)(C(N)=O)c1cccc(Cl)c1 (centres undefined) | 91.43 |
| CN1CC2(CCN(C(=O)c3[nH]cnc3-c3ccccc3)C2)OC1=O (centres undefined) | -16.32 |
| Cc1nc(Cn2c3c(ccc2=O)CC(N)CC3)cs1 (centres undefined) | 90.15 |
| N#Cc1ccc(N2CCCC2Cn2cccn2)nc1 (centres undefined) | 15.37 |
| Cn1cc(CN2CCCC(CCc3ccc(F)cc3)C2)cn1 (centres undefined) | 5.496 |
| Cc1nc(CN2CCCC(c3cc(C(N)=O)[nH]n3)C2)oc1C (centres undefined) | 110.2 |
| Cc1cc(NC(=O)CN2CCOC(Cn3cccn3)C2)n(C)n1 (centres undefined) | -0.9893 |
| COc1cc(Cl)cc(C(=O)N2CCC3(CC2)CNC(=O)C3)c1 | -6.802 |
| COc1cccc(C(=O)N2CCN(Cc3nc(C(C)C)no3)CC2)c1 | 117.9 |
| COCCN1CCC2(CC1)CC(c1cccnc1)C(=O)N2C (centres undefined) | 119.4 |
| Cc1ccc(CN2CC[C@@H]3OCCN(Cc4ccncc4)[C@H]3CC2)s1.O=C(O)C(F)(F)F.O=C(O)C(F)(F)F.O=C(O)C(F)(F)F | 91.24 |

| Compound | Percent Effect [%] |
| --- | --- |
| CN1CCN(Cc2c(Cl)ccc(O)c2Cl)CC1C(=O)O (centres undefined) | 96.73 |
| O=C1CN(c2ccc(CNC(=O)c3cccnc3O)cc2F)CCN1 | -18.4 |
| Cc1cc(C)nc(Nc2cccc(C3CCCN(C(C)C)C3)n2)n1 (centres undefined) | 76.23 |
| O=C(Nc1cc(-c2ccccc2)on1)N1CC[C@H](O)C1 | -19.05 |
| CC(C)(C)c1cc(CN2CCOC(CCc3ccccc3)C2)n[nH]1 (centres undefined) | 14.18 |
| COc1ccc(C(=O)O)c(OCC(=O)NC(C)c2ccc(F)cc2)c1 (centres undefined) | -5.25 |
| N#Cc1ccc(N2CCCC3(CCN(c4cncnc4)C3=O)C2)nc1.O=C(O)C(F)(F)F (centres undefined) | 104 |
| O=C1COC2(CCN(C(=O)c3ccoc3)CC2)CN1Cc1cccnc1 | 89.17 |
| CC(C)n1nc(CNc2ncccn2)c2c1CN(C1CCOCC1)CC2.O=C(O)C(F)(F)F | 3.818 |
| CCC(C)CS(=O)(=O)NCCc1csc(N2CCCC2)n1 (centres undefined) | -21.99 |
| Cc1cc(N2CC[C@H](O)C2)n2nc(C)c(C)c2n1 | -7.079 |
| CN(Cc1nc2ccccc2c(=O)[nH]1)C1CC(=O)N(C2CC2)C1=O (centres undefined) | -0.4558 |
| COc1cccc([C@@H](C)n2ccnc2-c2cc3n(n2)CCNC3)c1 | -10.36 |
| CN(C)C(=O)CSc1nnc(CCNC(=O)OC(C)(C)C)o1 | 15.65 |
| CC(=O)NC(Cc1c[nH]c2cc(F)ccc12)C(=O)Nc1nncs1 (centres undefined) | -20.07 |
| Cc1cnn(CC2CCCCN2C(=O)c2ccnc(N(C)C)c2)c1 (centres undefined) | -6.114 |
| CCc1ccc(CN2CCN(c3ncc(Cl)cn3)CC2)nc1 | -9.614 |
| CN1CCN(C2CCN(CCOc3cccc(Cl)c3)CC2)C1=O | 94.86 |
| COc1ccccc1CCNS(=O)(=O)N1CCOCC1 | 112 |
| Cc1nccn1-c1cc(CNC(=O)c2ccnc(N(C)C)c2)ccn1 | 25.84 |
| CC(C)Cc1cc(NC(=O)N2CCC(Oc3cccnc3)C2)n(C)n1 (centres undefined) | -4.031 |
| CC(C)(C)N1CC(C(=O)N2CCN(CCn3cccc3)CC2)CC1=O (centres undefined) | -2.783 |
| CCOC(=O)CN1CCC2(CC1)CC(NC(=O)c1ccccn1)CO2 (centres undefined) | -1.011 |
| CCn1c(CN(C)C)nnc1C1CCN(Cc2ccc(Cl)cc2)CC1 | -12.39 |
| CCc1nnc(N2C[C@@H](CN(C)CCO)[C@@H](CO)C2)s1 | -3.241 |
| Cc1cccc2c(CCNC(=O)NCC[S+](C)[O-])c[nH]c12 (centres undefined) | -10.94 |

| Compound | Percent Effect [%] |
| --- | --- |
| Cc1cccc(CN2C[C@@H]3OCCN(S(=O)(=O)N(C)C)[C@@H]3C2)c1.O=C(O)C(F)(F)F | 1.609 |
| c1csc(-c2nc(CN3CCOC(Cn4cncn4)C3)cs2)c1 (centres undefined) | -0.6055 |
| O=C(Cc1cn2ccsc2n1)N1CCCC(n2cncn2)C1 (centres undefined) | -11.33 |
| Cc1nc(CNC(=O)Cn2nc(-c3ccc(F)cc3)oc2=O)cs1 | -1.04 |
| CN1CC(c2ccccc2)CC2(CCN(C(=O)c3ccccc3)CC2)C1 (centres undefined) | 1.137 |
| Cc1cc(C)cc(C2(C(=O)NCC(C)CN3CCCC3=O)CC2)c1 (centres undefined) | 2.33 |
| Cc1ccccc1CN(Cc1ccc(S(C)(=O)=O)cc1)CC(C)C | 34.24 |
| CC(=O)NC1CCN(C(=O)Nc2cccc(SC(F)F)c2)CC1 | -5.711 |
| O=C(CCc1ccccc1)N1CCCC(c2n[nH]c3nccnc23)C1 (centres undefined) | 111 |
| Cc1ccc(CN2CC[C@@H](N(C)C(C)C)[C@@H]2Cc2ccccc2)o1 | -15.45 |
| CCCOC1CCCN(Cc2nc(-c3ccc(F)cc3F)oc2C)C1 (centres undefined) | 11.6 |
| CCn1ccnc1C1CCN(c2ncnc3ccsc23)CC1 | -4.66 |
| Cc1cc(CN(C)C(=O)NCc2ccccn2)no1 | 9.808 |
| Oc1ncccc1-c1nc(-c2cccc(CN3CCOCC3)c2)no1 | -1.647 |
| Cc1ccccc1CS(=O)(=O)c1nnc(C(C)NC(=O)OC(C)(C)C)o1 (centres undefined) | 85.24 |
| CCOCCNC(=O)Nc1cccc(-c2nccn2C)c1 | -19.42 |
| CCc1c(C)[nH]c(C(C)(C)N)nc1=O.Cl | 24.57 |
| O=C(O)C(F)(F)F.O=C(O)C(F)(F)F.c1cncc(C2COC3(CCN(Cc4cccs4)CC3)C2)c1 (centres undefined) | 94.58 |
| CCCn1cc(C(=O)NC(CC(=O)O)c2ccco2)c(C)n1 (centres undefined) | -1.122 |
| CCc1cccc(NC(=O)NC2CCc3nc(C)nn3C2)c1 (centres undefined) | -9.583 |
| CC(C)Oc1cc(N2CCC(N3CCC(O)CC3)CC2)nc(N)n1 | 11.59 |
| Cc1ccc(-c2ccnc(N3CCC4(CCO4)CC3)n2)c(C)n1 | 1.011 |
| CC(=O)N(Cc1ccc(NCc2cnn(C(C)(C)C)c2)cc1)C(C)C | 111.1 |
| O=C(CCc1ccccc1)NCC1CCN(Cc2ccccc2)CC1 | 111.4 |
| COCCc1ncc(CN2C[C@H](C3CC3)[C@@H](N)C2)cn1 | -19.64 |
| COc1ccc(C(NC(=O)c2cccc[n+]2[O-])C2CC2)cc1 (centres undefined) | 3.052 |
